Inconclusive results are not listed. A call without a number means that no potency is given here. The source made the active and inactive calls. Calls follow the shape of the dose curve; as a rule, active = well fitted activation curve with a large enough effect; inconclusive = small, poorly fitted or top-dose-only effect; inactive = no such curve, though single readings can be large or run the other way.
Potency is read from the fitted curve at half-maximal effect.

The assay is described as follows: qHTS Assay for Identifying a Potential Treatment of Ataxia-Telangiectasia: Hit Validation.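 Also: phospho-KAP1 level by AlphaLISA as a proxy for ATM-like kinase activity.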 To be noted: Ataxia-telangiectasia cell-based hit validation qHTS, in ATM-null A-T patient fibroblasts; series mostly up to 76.9 µM. In outline: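 KAP-1 phosphorylation was read by AlphaLISA as a measure of ATM-like activity in ATM-null F2112 fibroblasts. Compounds spanned up to 76.7 uM final, with 60 min exposure at 37C and a 6 hr detection incubation at 25C.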
For orientation: Quantitative high-throughput screening tests each substance at several concentrations.
Take `CNC(=O)/C=C/c1cc(C(=O)c2ccc(Cl)cc2Cl)cn1C`: the Potency result is “inactive”.

Turning to `COc1ccc(N(C)S(=O)(=O)c2cccc(C(=O)OCC(=O)NCc3ccccc3OC)c2)cc1`, the Potency result was “inactive”.

As for `CC(=O)/C(N=Nc1nc2c([nH]1)c(=O)n(C)c(=O)n2C)=C(\C)O`, the Potency entry is “inactive”.

Take `N#Cc1c(-c2ccccc2)cc(-c2ccccc2)[nH]c1=O`: the Potency entry was “inactive”.

For the molecule `CC(=O)Nc1ccc(S(=O)(=O)NCC2(N3CCOCC3)CCCCC2)cc1`, the Potency result is “inactive”.

Take `COc1cccc(C(=O)NOCc2ccc(C)cc2)c1OC`: the Potency result was “inactive”.

`CSc1nc2ccccc2nc1N(C)S(=O)(=O)c1ccc(C)cc1`: the Potency was 58.2 µM (active).

With `NC(=O)C1CCN(Cc2nc3cc(C(F)(F)F)ccc3c(=O)[nH]2)CC1`, the Potency entry was “inactive”.

For the molecule `CCOC(=O)N1CCN(c2nc(N(c3ccccc3)c3ccccc3)nc(-n3ccnc3)n2)CC1`, the Potency result was “inactive”.

For the molecule `CCN(CC)c1ccc2c(Cl)c(Br)c(=O)oc2c1`, the Potency was 36.8 µM (active).

For `O=C(Nc1ccccc1Oc1ccccc1)c1cccs1`, the Potency was 41.2 µM (active).

With `CCOc1cccc(/C=C/c2ccc3cccc(O)c3n2)c1OC`, the Potency is 32.8 µM (active).

Turning to `CCCc1nn(C)c(C(=O)Nc2ccc(C(C)(C)C)cc2)c1Cl`, the Potency entry was “inactive”.

`O=C(O)CCCN1C(=O)/C(=C/C=C/c2ccco2)SC1=S`: the Potency entry is “inactive”.

For `O=C1C2C3C=CC(CC3)C2C(=O)N1c1cccc(Br)c1` (configuration not stated), the Potency entry is “inactive”.

With `CCN(c1ccccc1)S(=O)(=O)c1ccc(Cl)c(C(=O)N(CC2CCCO2)C2CCS(=O)(=O)C2)c1` (configuration not stated), the Potency result is “inactive”.

Take `C=CCOC(=O)C1=C[C@H](c2coc3ccccc3c2=O)C[C@H](OCc2ccc(CO)cc2)O1`: the Potency entry is “inactive”.

The values are drawn from PubChem BioAssay AID493192 (National Center for Advancing Translational Sciences (NCATS), 2011).
